# Values joined by “and” are separate entries in the source; they are usually repeats but may differ in a detail not shown here. Equal entries are not always repeated. Among all 190,000 compounds or so, about 6,900 (3.6%) were called active. This is one part of a sample in which actives are shown more often than they occur. Rule as the data show it: active = inhibition above about 50%; inactive = the rest.
# Target: Huntingtin (Homo sapiens) (UniProt P42858)
# Assay: mutant huntingtin-calmodulin interaction inhibitors – biochemical, AlphaScreen, primary screen (AID 1671202);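 also: 0% = both proteins with DMSO and 100% = one protein alone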
# Conditions: AlphaScreen His-mHTT/GST-CaM binding, luminescence; at 15 µM, stronger effect = higher value
# Huntingtin (Homo sapiens), sequence (P42858 whole entry, looked up, stated change not applied): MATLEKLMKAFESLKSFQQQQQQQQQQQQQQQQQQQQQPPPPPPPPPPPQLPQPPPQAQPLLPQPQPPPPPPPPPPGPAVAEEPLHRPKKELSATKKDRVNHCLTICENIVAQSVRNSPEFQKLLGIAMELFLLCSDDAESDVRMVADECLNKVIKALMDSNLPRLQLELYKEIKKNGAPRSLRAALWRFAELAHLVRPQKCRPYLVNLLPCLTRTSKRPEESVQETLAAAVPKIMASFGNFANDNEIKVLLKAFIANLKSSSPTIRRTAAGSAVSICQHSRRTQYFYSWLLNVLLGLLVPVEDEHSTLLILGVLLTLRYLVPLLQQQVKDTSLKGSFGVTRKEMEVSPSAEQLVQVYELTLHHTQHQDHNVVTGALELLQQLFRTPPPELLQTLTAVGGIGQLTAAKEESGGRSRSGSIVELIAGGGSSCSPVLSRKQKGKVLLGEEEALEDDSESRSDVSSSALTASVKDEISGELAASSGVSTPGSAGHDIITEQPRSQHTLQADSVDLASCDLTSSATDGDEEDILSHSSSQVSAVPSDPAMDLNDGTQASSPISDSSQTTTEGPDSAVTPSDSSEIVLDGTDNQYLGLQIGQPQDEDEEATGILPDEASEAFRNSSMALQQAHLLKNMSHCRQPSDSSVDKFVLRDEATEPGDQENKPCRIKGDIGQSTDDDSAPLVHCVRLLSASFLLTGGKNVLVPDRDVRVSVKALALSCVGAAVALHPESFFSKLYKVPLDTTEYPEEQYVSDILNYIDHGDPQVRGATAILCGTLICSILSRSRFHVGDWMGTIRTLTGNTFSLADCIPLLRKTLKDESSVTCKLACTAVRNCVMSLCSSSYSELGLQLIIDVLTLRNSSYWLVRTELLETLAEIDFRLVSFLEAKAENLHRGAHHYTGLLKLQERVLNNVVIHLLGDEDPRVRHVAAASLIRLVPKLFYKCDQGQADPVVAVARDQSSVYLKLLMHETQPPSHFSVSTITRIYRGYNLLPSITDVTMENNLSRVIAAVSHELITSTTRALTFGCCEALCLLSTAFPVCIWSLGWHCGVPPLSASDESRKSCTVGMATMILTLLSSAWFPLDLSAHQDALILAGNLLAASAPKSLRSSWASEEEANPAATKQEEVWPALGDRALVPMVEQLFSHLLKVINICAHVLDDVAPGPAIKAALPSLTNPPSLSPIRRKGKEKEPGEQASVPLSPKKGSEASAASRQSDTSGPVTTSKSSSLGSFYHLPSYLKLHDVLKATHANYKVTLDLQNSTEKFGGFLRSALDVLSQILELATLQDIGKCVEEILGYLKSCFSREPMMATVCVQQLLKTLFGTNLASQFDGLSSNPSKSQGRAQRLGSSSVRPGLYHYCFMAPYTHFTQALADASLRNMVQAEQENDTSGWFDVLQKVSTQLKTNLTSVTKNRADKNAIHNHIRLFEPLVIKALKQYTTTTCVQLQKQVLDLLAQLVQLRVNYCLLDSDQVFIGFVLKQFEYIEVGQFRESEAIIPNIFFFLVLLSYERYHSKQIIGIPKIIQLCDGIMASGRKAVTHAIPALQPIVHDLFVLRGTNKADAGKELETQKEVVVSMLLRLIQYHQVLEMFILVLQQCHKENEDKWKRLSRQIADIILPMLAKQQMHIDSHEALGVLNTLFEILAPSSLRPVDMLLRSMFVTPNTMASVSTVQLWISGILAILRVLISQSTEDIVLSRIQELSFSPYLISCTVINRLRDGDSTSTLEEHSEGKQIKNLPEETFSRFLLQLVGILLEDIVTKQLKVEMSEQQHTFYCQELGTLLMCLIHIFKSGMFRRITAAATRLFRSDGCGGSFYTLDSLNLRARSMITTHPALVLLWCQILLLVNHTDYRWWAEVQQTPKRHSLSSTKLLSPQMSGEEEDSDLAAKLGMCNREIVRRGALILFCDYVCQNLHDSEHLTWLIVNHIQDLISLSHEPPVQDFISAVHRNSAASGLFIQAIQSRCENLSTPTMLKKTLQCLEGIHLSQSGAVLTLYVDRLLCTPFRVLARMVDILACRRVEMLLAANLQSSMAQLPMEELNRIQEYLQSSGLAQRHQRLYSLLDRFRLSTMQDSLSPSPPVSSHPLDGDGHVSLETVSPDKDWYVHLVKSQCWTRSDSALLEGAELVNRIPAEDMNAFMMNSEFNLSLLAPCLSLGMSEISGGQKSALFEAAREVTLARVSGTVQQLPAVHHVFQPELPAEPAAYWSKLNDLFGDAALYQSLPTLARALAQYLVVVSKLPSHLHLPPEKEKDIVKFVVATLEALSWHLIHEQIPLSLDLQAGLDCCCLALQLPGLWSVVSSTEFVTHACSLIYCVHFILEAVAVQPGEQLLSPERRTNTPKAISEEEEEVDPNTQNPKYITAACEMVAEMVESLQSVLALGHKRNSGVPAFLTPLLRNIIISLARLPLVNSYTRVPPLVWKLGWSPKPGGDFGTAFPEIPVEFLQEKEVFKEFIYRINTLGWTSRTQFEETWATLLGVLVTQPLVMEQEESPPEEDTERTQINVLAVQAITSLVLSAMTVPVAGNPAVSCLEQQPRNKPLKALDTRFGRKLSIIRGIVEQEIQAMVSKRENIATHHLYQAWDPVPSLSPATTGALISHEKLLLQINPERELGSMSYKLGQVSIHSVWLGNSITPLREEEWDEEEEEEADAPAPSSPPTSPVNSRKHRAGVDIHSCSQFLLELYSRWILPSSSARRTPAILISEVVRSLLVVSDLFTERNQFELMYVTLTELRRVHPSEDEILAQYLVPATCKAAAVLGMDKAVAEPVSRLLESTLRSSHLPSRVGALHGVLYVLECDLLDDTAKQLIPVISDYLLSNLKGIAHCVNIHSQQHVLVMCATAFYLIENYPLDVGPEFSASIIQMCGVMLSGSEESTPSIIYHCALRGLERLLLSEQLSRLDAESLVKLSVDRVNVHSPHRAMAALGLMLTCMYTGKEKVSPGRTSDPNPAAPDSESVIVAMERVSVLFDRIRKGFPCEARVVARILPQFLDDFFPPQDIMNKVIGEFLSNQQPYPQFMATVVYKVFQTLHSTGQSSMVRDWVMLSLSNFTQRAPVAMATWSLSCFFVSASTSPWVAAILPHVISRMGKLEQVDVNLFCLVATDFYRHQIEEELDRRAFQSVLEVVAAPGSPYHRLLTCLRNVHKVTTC
row,SMILES,inhibition
1,CCOc1ccc(C(=O)Nc2ccccc2I)cc1[N+](=O)[O-],4.6% (inactive)
2,Cc1cc2c(cc1C)NC(c1ccc(Cl)s1)C1=C(CC(C)(C)CC1=O)N2 (stereo not given),51% (active)
3,COc1ccc(-c2nnc(N3CCC(C(=O)NC4CCCCC4)CC3)o2)cc1,7.1% (inactive)
4,CCc1ccc(CNC(=O)c2c(C)sc3c(=O)n(C4CCCC4)cnc23)cc1,-6.7% (inactive)
5,O=C(Nc1ccccc1-c1nc2ccccc2[nH]1)c1ccccc1Br,51% (active)
6,Cc1c(NC(=O)c2cccc([N+](=O)[O-])c2C)cccc1-c1nc2ccccc2[nH]1,16% (inactive)
7,Cc1nnc2ccc(S(=O)(=O)N(Cc3ccccc3)c3ccc(F)cc3)cn12,-2.4% (inactive)
8,Cc1cc(C)nc(Nc2nc(CC(=O)Nc3nc(-c4ccco4)cs3)cs2)n1,83.2% (active)
9,O=C(O)C1CCCCC1C(=O)Nc1nnc(-c2cccs2)s1 (stereo not given),-1.3% (inactive)
10,O=C(CSc1nccn1-c1ccccc1)Nc1ccccc1C(F)(F)F,18% (inactive)
11,CC(=O)c1ccc(NC(=O)CSc2ncc(-c3ccc(C)c(C)c3)o2)cc1,2.5% (inactive)
12,O=C(CSc1nc(-c2ccccc2)nc2c1CCCC2)c1ccc(O)c(O)c1,52% (active)
13,N#Cc1ccc(C2=COC3(CCCN(C(=O)c4ccccc4)C3)C2)cc1 (stereo not given),2.5% (inactive)
14,O=C1CC(O)(C(F)(F)F)Oc2ccc(Cl)cc21 (stereo not given),0% (inactive)
15,O=C(NC1CC1)C1CCN(c2nc3ccc(-c4ccccc4)nc3s2)CC1,0.8% (inactive)
16,COc1cccc(C(=O)N2CCc3c(c(C(=O)NCc4cccc(C)c4)nn3C)C2)c1,66.6% (active)
17,COc1cccc(CN2CCN(C/C=C/c3ccccc3)CC2)c1OC,6.9% (inactive)
18,Cc1ccc(S(=O)(=O)N2CCCC(C)(C(=O)NCc3ccccc3C)C2)cc1 (stereo not given),13% (inactive)
19,Cc1ccc(C2NC(=O)c3c(sc4c3CCCC4)N2)cc1 (stereo not given),5% (inactive)
20,COc1cccc(-c2noc(C3CCCN3C(=O)Nc3ccc4c(c3)OCCO4)n2)c1 (stereo not given),13.9% (inactive)
21,COc1ccc(C=C2Oc3c(ccc(OC(=O)N4CCOCC4)c3C)C2=O)cc1OC,1.6% (inactive)
22,COc1cccc(C=C2Oc3c(ccc(O)c3CN3CC4CC(C3)c3cccc(=O)n3C4)C2=O)c1 (stereo not given),32.3% (inactive)
23,Cc1cccc(-n2nc3c(c2NC(=O)c2ccc(Br)o2)CSC3)c1C,24% (inactive)

row,SMILES,inhibition
1,CCOC(=O)c1ccc(Oc2coc3c4c(ccc3c2=O)OCN(C2CCS(=O)(=O)C2)C4)cc1 (stereo not given),6.6% (inactive)
2,O=S(=O)(NCCN1CCOCC1)c1ccc(I)cc1,-0.7% (inactive)
3,COc1ccc(C(=O)N2CCC(c3nc(CNC(=O)C4CCC4)cs3)CC2)cc1,5.04% (inactive)
4,Cc1cccc(NS(=O)(=O)c2ccc3nnc(C)n3c2)c1,5% (inactive)
5,N=C1S/C(=C\c2cccs2)C(=O)N1c1ccc2c(c1)OCO2,2% (inactive)
6,O=c1oc2ccccc2cc1-c1csc(N=Cc2ccccc2O)n1,26% (inactive)
7,CN(C)CCCN1C(=O)C(=O)C(=C(O)c2ccccc2)C1c1cccc(Br)c1 (stereo not given),-1.6% (inactive)
8,O=C(Cc1ccccc1)NC(Nc1ccccc1Cl)C(Cl)(Cl)Cl (stereo not given),20% (inactive)
9,CCOc1ccc(NC(=O)C2CCC(N3C(=O)c4ccccc4C3=O)CC2)cc1 (stereo not given),2.4% (inactive)
10,CC(=O)c1ccc(OCC(O)CN2CCN(c3ccccc3)CC2)cc1 (stereo not given),9.71% (inactive)
11,O=C(CCC(=O)N1CC2CCCN2c2ccccc21)NCCCN1CCCC1 (stereo not given),71.5% (active)
12,C=C(C)c1nc2ccc(Br)cc2c(=O)o1,-3% (inactive)
13,Cc1ccc(-c2nnc(C(=O)c3ccccc3)o2)cc1,0.5% (inactive)
14,O=C(Nc1ccc(Cl)cc1)c1cc2n(n1)C(C(F)(F)F)CC(c1cccs1)N2 (stereo not given),-2% (inactive)
15,OC(COc1ccccc1Br)CN1CCN(Cc2ccccc2)CC1 (stereo not given),-4% (inactive)
16,CCOc1ccccc1C(=O)Nc1nn(C)c2c1C(c1cccs1)CC(=O)N2 (stereo not given),100% (active)
17,O=C(NCCn1ncccc1=O)c1cc(C2CC2)on1,-8.3% (inactive)
18,O=C(Nc1ccc(F)cc1)c1cc(S(=O)(=O)NCc2ccc(F)cc2)ccc1F,-3% (inactive)
19,COc1ccc(C=C2Oc3c(ccc4c3CN(Cc3ccc(OC)c(OC)c3)CO4)C2=O)cc1OC,44% (inactive)
20,CN1CCCc2cc(C(CNC(=O)c3ccccc3Cl)N3CCOCC3)ccc21 (stereo not given),19.8% (inactive)
21,COc1ccc(C2=NN(C(C)=O)C(c3cc4cc(C)ccc4nc3Cl)C2)cc1OC (stereo not given),-3% (inactive)
22,O=C(NCC1(c2ccccc2)CCOCC1)C(=O)Nc1cccnc1,-3.4% (inactive)
23,CCC(=O)N1CCc2ccccc2C1C(=O)NCc1ccc(OC)cc1 (stereo not given),3.87% (inactive)

row,SMILES,inhibition
1,Cc1nc(NC(=O)Cc2csc(NC(=O)c3ncccn3)n2)sc1C,98% (active)
2,CCCNC(=O)Cc1cn(C)c2ncccc12,-16.2% (inactive)
3,O=C(c1cccs1)N1C[C@H](n2cc(C3CC3)nn2)[C@@H](O)C[C@@H]1c1ccccc1,4.1% (inactive)
4,CC(C)OCCCNC(=O)CN1C(=O)/C(=C/c2cccc(Cl)c2)Sc2ccccc21,9% (inactive)
5,O=C(c1cccc(-n2cnnn2)c1)N1CCN(c2ccc(-c3cccs3)nn2)CC1,2.8% (inactive)
6,COc1ccc(/C=C2\N=C(c3ccc(Cl)c([N+](=O)[O-])c3)OC2=O)cc1OC,7% (inactive)
7,O=C(NC1CC2CC1N(C(=O)c1cccc(C(F)(F)F)c1)C2)c1cccs1 (stereo not given),0.72% (inactive)
8,CC(=O)NC(c1cccs1)c1cc(Cl)c2cccnc2c1O (stereo not given),70% (active) and 100% (active)
9,COc1ccccc1C(=O)N1CCc2c(nc3cc(-c4ccccc4Cl)[nH]n3c2=O)C1,63.9% (active)
10,COc1ccc(C=CC(=O)NCCN2CCn3cc(OC)c(=O)cc3C2=O)cc1OC,-2.5% (inactive)
11,O=C1C2CC=CCC2C(=O)N1c1ccc(F)c([N+](=O)[O-])c1 (stereo not given),-1% (inactive)
12,CC1CN(C(=O)C2(c3ccccc3)CC2)CC1c1nc(-c2cccnc2)no1 (stereo not given),29.4% (inactive)
13,COc1ccc(C2=N/C(=C\c3ccc(Cl)cc3)C(=O)O2)cc1OC,-4% (inactive)
14,CCCNC(=O)c1nn2c(c1Cl)NC(c1ccc(Cl)cc1)CC2C(F)(F)F (stereo not given),9% (inactive)
15,CC(C)CC1C(=O)N(Cc2cn(Cc3ccco3)nn2)CCS(=O)(=O)N1Cc1ccc(-c2ccc(Cl)c(Cl)c2)cc1 (stereo not given),97.6% (active)
16,CCC(=O)NCc1csc(C2CCN(C(=O)c3cccs3)CC2)n1,5.45% (inactive)
17,O=C(Cn1ncn2nc(-c3ccc(Cl)cc3)cc2c1=O)Nc1ccccc1C(F)(F)F,-7.9% (inactive)
18,COc1ccc(C2=NN3COc4ccc(Br)cc4C3C2)cc1 (stereo not given),34% (inactive)
19,COc1ccc(C2CC(O)(c3ccccc3)Oc3cc(C)cc(C)c32)cc1 (stereo not given),77.7% (active)
20,CCOc1cccc(C(=O)Nc2ccc(-c3nc4ncccc4o3)cc2)c1,-4% (inactive)
21,Cc1ccc2c(c1)C(c1ccc(F)cc1)N(C(=O)c1ccc(C)c(C)c1)CC(=O)N2 (stereo not given),69% (active)
22,CC1(C)CC(=O)C2=C(C1)Nc1ccccc1NC2c1ccc(Br)cc1 (stereo not given),3.9% (inactive)
23,O=C(c1ccc(F)cc1)N1CCc2nc[nH]c2C1,-20.2% (inactive)

row,SMILES,inhibition
1,CC(C)N1C/C(=C\c2ccsc2)C(=O)/C(=C/c2ccsc2)C1,45% (inactive)
2,O=S(=O)(c1ccccc1)c1cccs1,-6.17% (inactive)
3,CC(C)C[C@@H]1COc2cc(N3CCC[C@@H]3CO)ccc2S(=O)(=O)N1,-7.7% (inactive)
4,COc1cc(/C=C2\C(=O)Nc3ccc(Br)cc32)ccc1O,100% (active)
5,COc1cccc(C2CC(c3ccc(C)cc3C)=NC3(CCN(C(C)=O)CC3)N2)c1O (stereo not given),7.51% (inactive)
6,Cc1ccc(C(=O)NCCOc2cccc3cccnc23)cc1,9% (inactive) and -2% (inactive)
7,CCn1cc(-c2ccccc2)cc1C(=O)NCc1ccccn1,47.4% (inactive)
8,CCOC(=O)c1ccc(OCC2c3cc(OC)c(OC)cc3CCN2C(=O)c2ccccc2OC)cc1 (stereo not given),34.4% (inactive)
9,COc1ccc(-n2nc3c(c2NC(=O)c2cccc(OC)c2OC)CS(=O)C3)cc1 (stereo not given),5% (inactive)
10,COc1ccc(C2C(C#N)=C(N)N(c3ccccc3[N+](=O)[O-])C3=C2C(=O)CCC3)cc1 (stereo not given),21% (inactive)
11,Cc1nnc2ccc(NC(=O)NCc3ccc(F)cc3)cn12,-6.1% (inactive)
12,Cc1ccccc1NC(=O)N1CCC(c2cc(N)on2)CC1,-11.4% (inactive)
13,Cc1ccc2[nH]cc(CCN3CC(C(=O)Nc4ccc(Br)cc4)CC3=O)c2c1 (stereo not given),53.5% (active)
14,N#Cc1c(N=Cc2ccc(Br)cc2)sc2c1CCC2,23% (inactive)
15,COc1ncccc1CNC(=O)c1cccs1,-2.2% (inactive)
16,Cc1ccc2c(c1)C(=O)N1CCCCC1C(=O)N2CC(=O)NCCN1CCCCCC1 (stereo not given),75% (active)
17,O=C(c1ccc2c(c1)OCO2)N1CCC(n2nc(-c3ccsc3)ccc2=O)CC1,98% (active)
18,Nc1nc(SCC(=O)N2CCCCC2)nc2sc3c(c12)CCCC3,35% (inactive)
19,CCOc1ccccc1CN1CCC(C(=O)N2CCN(Cc3ccccc3)CC2)CC1,2.9% (inactive)
20,O=C1OC(c2ccccc2)=C/C1=C/c1cccn1-c1cccc([N+](=O)[O-])c1,77% (active)
21,Oc1c(C(Nc2ccccn2)c2ccncc2)ccc2cccnc12 (stereo not given),100% (active)
